Bioassay records from PubChem.
ClpP mod: qHTS Assay for Activators of ClpP. ATP-dependent Clp protease proteolytic subunit (Bacillus subtilis (strain 168)), P80244. purified B. subtilis ClpP, FRET peptide cleavage, 20 min. Potency, µM (highest dose often 57.5 µM), for inactives: at the highest dose activity change, negative = active. 1.9% of 340,000 active; active = well fitted falling curve with a large enough effect; inconclusive = small, poorly fitted or top-dose-only effect; inactive = no such curve, though single readings can be large or run the other way; also: the source files actives as falling curves though it sought activators and does not explain the sign; nearly all actives have a fitted effect of over 65% in size
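ClpP 10 microg/mL final, pH 8 Tris/KCl buffer with BSA, glycerol, Tween-20; compound pinned in; FRET-FV substrate; RT 20 min; Ex320/Em430; ΔFRET vs ADEP 5.8 microM, DMSO, no enzyme.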
DT40 TDP1 CPT: DT40-hTDP1 cell growth loss with CPT; Potency, µM (doses to about 46.2 µM), for inactives: at the top dose activity change, negative = growth inhibition, usual class: inhibitors; 12% of 420,000 active; chicken DT40 Tdp1-/-;hTDP1 cells + 20 nM CPT, ATP luminescence, 48 h; also: % is scaled to controls: 0 for no effect and ±100 for the full control effect; nearly all actives have a fitted effect of over 55% in size
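Cell growth measured by CellTiter-Glo luminescence after a minimum 48 h, 37 C compound exposure with 20 nM CPT in Tdp1-knockout DT40 cells stably expressing hTDP1, seeded 400/well; qHTS titration format.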
DT40 TDP1 no CPT: qHTS for Inhibitors of human tyrosyl-DNA phosphodiesterase 1 (TDP1): qHTS in cells in absence of CPT. DT40 Tdp1-/- hTDP1 cells, no CPT, ATP luminescence, 48 h. Potency, µM (titrated, usually from 46.2 µM), for inactives: at the highest dose activity change, negative = growth inhibition, usual class: inhibitors. 15% of 420,000 active. AID 686978, 2013; also: % is scaled to controls: 0 for no effect and ±100 for the full control effect; nearly all actives have a fitted effect of over 55% in size
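Seeded 400 DT40-hTDP1 cells/well (vehicle DMSO, no 20 nM CPT); pinned compounds; ≥48 hr at 37 °C; CellTiter-Glo luminescence as viability measure.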
TDP1 block: inhibitors of human tyrosyl-DNA phosphodiesterase TDP1. Q9NUW8. recombinant TDP1, AlphaScreen DNA substrate cleavage. Potency, µM (highest dose often 130 µM), for inactives: at the highest dose activity change, negative = inhibition, most hits filed as inhibitors. 0.28% of 350,000 active. AID 485290; also: % is scaled to controls: 0 for no effect and ±100 for the full control effect; nearly all actives have a fitted effect of over 40% in size
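Recombinant human Tdp1 (E. coli-expressed, 1 nM final) preincubated with compounds 15 min at room temperature, then 5'-biotin/3'-phosphotyrosine-FITC DNA substrate (15 nM final) added for 5 min. AlphaScreen beads (10 ug/ml final) added 10 min; cleavage lowers signal.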
Numbers without * were called inactive; ? = inconclusive; nt = not tested or not shown; [ ] = dose if it differs, or a comment. Shown are actives, neighbours in structure and some others; about 17% of the full set was active somewhere. Unless noted, calls follow the shape of the dose curve; as a rule, active = well fitted curve in the direction sought with a large enough effect; inconclusive = small, poorly fitted or top-dose-only effect, or another doubt; inactive = no such curve, though single readings can be large; an effect the other way counts as inactive or inconclusive. Potency is read from the fitted curve at half-maximal effect.

SMILES	ClpP mod	DT40 TDP1 CPT	DT40 TDP1 no CPT	TDP1 block
O=C(NCCCN1CCOCC1)c1ccc2nc(Cc3ccccc3F)oc2c1	-3.7%	9.8%	1.7%	2.2%
COc1ccccc1Cn1cc(C(=O)c2ccc(Cl)cc2)c(=O)c2ccccc21	19.1%	23.1µM*	14.6µM*	4.6%
CCc1nc2c(OCc3ccc(C(=O)OC)cc3)cccn2c1N(C)C(=O)c1ccc(C)cc1	-0.9%	23.1µM*	18.4µM*	nt
O=C(NNS(=O)(=O)c1ccc(Cl)cc1)NC1CCCCC1	2.3%	-5.3%	-23.2%	-2.9%
Cc1c(Nc2nc3ccccc3n3c(C)nnc23)cccc1C(=O)O	-2.3%	-5.9%	-7.0%	0.0%
CN(C(=O)COC(=O)CCCN1C(=O)c2cccc3cccc(c23)C1=O)C1CCS(=O)(=O)C1 (configuration not stated)	nt	-10.2%	-14.8%	0.1%
Cc1ccc(C2(C)NC(=O)N(CC(=O)NCc3cccc(Cl)c3)C2=O)cc1 (configuration not stated)	0.9%	-3.6%	6.9%	nt
CC(=O)NCCNC(=O)C1(C)Cc2c(-c3cccc(C(N)=O)c3)ccnc2O1 (configuration not stated)	-11.0%	-6.7%	-3.6%	nt
COc1ccc(C)cc1NC(=O)c1ccc2c(c1)N(Cc1cccc(Cl)c1)C(=O)c1ccccc1S2=O (configuration not stated)	0.6%	-9.7%	-9.2%	-2.8%
O=C(Cc1cccc(NC(=O)C2CCN(C(=O)CCc3ccccc3)CC2)c1)Nc1cccc(C(=O)N2CCOCC2)c1	0.5%	14.6µM*	14.6µM*	nt
CCN(CC(=O)Nc1ccc(NC(C)=O)cc1)C(=O)c1ccc2ccccc2c1	-2.8%	-9.2%	-9.1%	nt
Cc1ccc(Cn2c(C(C)Nc3nc(-c4ccc(F)cc4)cs3)nc3cc(C(F)(F)F)ccc32)cc1 (configuration not stated)	0.1%	20.6µM*	?	nt
CCC(=O)c1ccc(N2CCN(C(=O)c3ccc(F)cc3)CC2)c(F)c1	nt	20.6µM*	10.3µM*	-12.0%
COc1ccc2nc(Cl)c(C=O)c(N3CCOCC3)c2c1	-4.0%	?	14.6µM*	nt
COC(=O)c1cccc(NC(=S)Nc2ccc(Cl)c(Cl)c2)c1	nt	-2.2%	25.9µM*	2.5%
CCOc1ccc(NC(=O)Cn2c3ncccc3c(=O)n2-c2ccc(CC)cc2)cc1	4.3%	?	?	7.9%
CC(C)NC(=O)C1(C)CN(S(C)(=O)=O)CC(=O)N1CCc1ccccc1F (configuration not stated)	-1.3%	2.4%	-7.2%	nt
COc1ccc(-c2cc([C@H]3[C@H]4C=CC[C@@H](C)[C@@H]4C(=O)N3Cc3ccccc3)ccc2F)cc1	?	13µM*	14.6µM*	-2.4%
COc1ccc(N2CCN(C(=O)c3cc4c(-c5ccccc5F)nn(C)c4s3)CC2)cc1	-4.5%	?	9.2µM*	9.3%
CCC(=O)C1=C(c2cccc(OC)c2)N(C(=O)CC)n2c(nnc2C2CCCCC2)S1	-1.0%	8.2µM*	11.6µM*	0.0%
Cc1cc(NC(=O)C(C)SCC(=O)Nc2ccccc2C(C)(C)C)no1 (configuration not stated)	-0.5%	?	14.6µM*	nt
COc1ccc(OC)c(N(CC(=O)NCC2CCCO2)S(=O)(=O)c2ccccc2)c1 (configuration not stated)	nt	-1.3%	?	nt
CCc1ccc(NC(=O)c2nc(SCc3ccccc3F)ncc2Cl)cc1	4.3%	-29.9%	-28.7%	nt
O=c1c2ccccc2[nH]c(=S)n1CCCN1CCN(c2ccccc2F)CC1	-4.2%	2.91µM*	?	nt
Cc1cccc(NC(=O)Cn2c(=O)n3nc(CCn4nc(C)cc4C)nc3c3ccccc32)c1	-0.9%	17.8µM*	12.6µM*	0.0%
Cc1cc(C)c(S(=O)(=O)N2CCN(C(=O)CCn3nc(C)c(C)c3C)CC2)c(C)c1	nt	-61.8%	14.6µM*	2.8%
COCC(=O)N1CCC[C@@]2(CCN(c3ccccc3)C2)C1	nt	6.0%	-9.0%	nt
CCCCCOc1ccc(Br)cc1CSC(=N)N	-2.8%	5.17µM*	2.31µM*	5.6%
Cc1cc(F)ccc1NC(=O)Cn1c(=O)ccc2cc(S(=O)(=O)N3CCC(C)CC3)ccc21	-5.6%	-9.1%	-17.2%	6.6%
